About 79,000 compounds went through this panel and 15% of them were active in at least one assay; those are over-represented in the sample as a whole. Activity calls are given as the source filed them. Cut-off read from the data, not from the text of the source: active = growth inhibition above about 70%; inactive = the rest.
Legend:
[1] = NCI Yeast Anticancer Drug Screen. Data for the rad52 strain (AID 147);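 note: 0% = growth of vehicle-treated control cultures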; conditions: S. cerevisiae rad52 mutant growth inhibition, stronger effect = higher value
Outline: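 Genetically altered yeast (DNA damage repair defect) treated with compound; inhibition calculated relative to vehicle.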

[2] = NCI Yeast Anticancer Drug Screen. Data for the wt1 strain (AID 149);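 note: 0% = growth of vehicle-treated wt1 cultures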; conditions: S. cerevisiae wt1 strain (SPY 50644) growth inhibition, stronger effect = higher value
Outline: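 The wt1 strain was treated with compounds, and growth was compared with vehicle-treated cultures to give inhibition.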

[3] = NCI Yeast Anticancer Drug Screen. Data for the rad50EPP+ strain (AID 151);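 note: 0% = growth of vehicle-treated control cultures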; conditions: S. cerevisiae rad50 mutant strain, stronger effect = higher value
Outline: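 Strain rad50EPP+; compound exposure; % growth inhibition vs vehicle.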

[4] = NCI Yeast Anticancer Drug Screen. Data for the mgt1 strain (AID 153); conditions: S. cerevisiae mgt1 mutant growth inhibition, stronger effect = higher value
Outline: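 Read-out: yeast growth inhibition vs vehicle control. Strain mgt1, drawn from a panel altered in DNA damage repair or cell cycle control.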

[5] = NCI Yeast Anticancer Drug Screen. Data for the rad50 strain (AID 155);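 note: 0% = growth of vehicle-only cultures of the same strain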; conditions: S. cerevisiae rad50 strain growth inhibition, stronger effect = higher value
Outline: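 Cells are treated with compound, grown, and their growth is then scored against vehicle-only cultures of the same repair-deficient yeast strain.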

[6] = NCI Yeast Anticancer Drug Screen. Data for the mec2-1 strain (AID 157); conditions: S. cerevisiae mec2-1 strain, stronger effect = higher value
Outline: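 Cells of the genetically defined mec2-1 yeast strain are incubated with test compound. Inhibition of growth is calculated against vehicle-treated controls.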

[7] = NCI Yeast Anticancer Drug Screen. Data for the sgs1 mgt1 strain (AID 161);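 note: 0% = growth of cultures given vehicle only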; conditions: S. cerevisiae sgs1 mgt1 strain, stronger effect = higher value
Outline: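 Genetically altered yeast, compound exposure, growth inhibition relative to vehicle.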

[8] = NCI Yeast Anticancer Drug Screen. Data for the CLN2oe strain (AID 163);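 note: 0% = growth of vehicle-only control cultures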; conditions: S. cerevisiae CLN2oe strain, stronger effect = higher value
Outline: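 Strain altered in cell-cycle control, incubated with compound; growth compared to solvent-treated controls.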

[9] = NCI Yeast Anticancer Drug Screen. Data for the cln2 rad14 strain (AID 165);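 note: 0% = growth equal to vehicle treated cultures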; conditions: S. cerevisiae cln2 rad14 strain, stronger effect = higher value
Outline: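 The screen exposed genetically defined yeast (cln2 rad14) to test compounds and scored growth inhibition relative to vehicle-treated controls.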

[10] = NCI Yeast Anticancer Drug Screen. Data for the bub3 strain (AID 167); conditions: S. cerevisiae bub3 mutant strain, stronger effect = higher value
Outline: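 Part of a panel of yeast mutants defective in DNA damage repair or cell cycle regulation. Each strain is grown with compound, and inhibition is calculated relative to solvent-treated cultures.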

[11] = NCI Yeast Anticancer Drug Screen. Data for the wt2 strain (AID 169);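 note: 0% = growth of vehicle-treated yeast cultures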; conditions: S. cerevisiae wt2 strain growth inhibition, stronger effect = higher value
Outline: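 Steps: yeast strain treated with compound; growth recorded; inhibition calculated relative to cultures given vehicle alone.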

[12] = NCI Yeast Anticancer Drug Screen. Data for the mlh1 strain (AID 171);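 note: 0% = growth of vehicle-treated control cultures of the same strain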; conditions: S. cerevisiae mlh1 strain growth inhibition, stronger effect = higher value
Outline: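 Yeast screen: mutant strain plus compound, growth scored against vehicle control wells.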

[13] = NCI Yeast Anticancer Drug Screen. Data for the mlh1 rad18 strain (AID 175); conditions: S. cerevisiae mlh1 rad18 strain growth inhibition, stronger effect = higher value
Outline: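 Compound-treated yeast growth, normalised to vehicle controls. Strain bears defined DNA repair mutations.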

[14] = NCI Yeast Anticancer Drug Screen. Data for the rad18 strain (AID 177); conditions: S. cerevisiae rad18 mutant growth inhibition, stronger effect = higher value
Outline: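 Inhibition values reflect reduced yeast growth compared with vehicle-treated controls, using a strain engineered with a DNA damage repair defect.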

[15] = NCI Yeast Anticancer Drug Screen. Data for the rad14 strain (AID 159);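 note: 0% = growth of vehicle-treated control cultures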; conditions: S. cerevisiae rad14 strain growth inhibition, stronger effect = higher value
Outline: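 Readout: yeast growth inhibition, referenced to vehicle-only cultures. Strain bears a defined alteration in DNA damage repair.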

[16] = NCI Yeast Anticancer Drug Screen. Data for the sgs1 strain (AID 173);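 note: 0% = growth of vehicle-only control cultures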; conditions: S. cerevisiae sgs1 mutant, stronger effect = higher value
Outline: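 Inhibition of yeast growth served as the measure. The mutant strain was treated with each compound, and growth was normalised to cultures receiving vehicle alone.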

[17] = at 5.0 µM (retest, dose inferred, filed as 0.5)
[18] = at 50.0 µM (retest, dose inferred, filed as 5.0)

Measured: growth inhibition

O=[N+]([O-])c1ccc(N2CCC(CCCC3CCN(c4ccc([N+](=O)[O-])cc4[N+](=O)[O-])CC3)CC2)c([N+](=O)[O-])c1
inactive: [1]; at 1.2 µM -24% | [1]; at 3.7 µM -17% | [1]; at 11.0 µM -7% | [1]; at 33.0 µM 0% | [1]; at 100.0 µM 20% | [2]; at 1.2 µM -6% | [2]; at 3.7 µM -1% | [2]; at 11.0 µM 5% | [2]; at 33.0 µM 11% | [2]; at 100.0 µM 11% | [3]; at 1.2 µM -6% | [3]; at 3.7 µM -14% | [3]; at 11.0 µM -17% | [3]; at 33.0 µM -4% | [3]; at 100.0 µM 18% | [4]; at 1.2 µM -18% | [4]; at 3.7 µM -4% | [4]; at 11.0 µM 0% | [4]; at 33.0 µM 10% | [5]; at 1.2 µM 7% | [5]; at 3.7 µM 1% | [5]; at 11.0 µM 4% | [5]; at 33.0 µM 12% | [5]; at 100.0 µM 31% | [6]; at 1.2 µM -35% | [6]; at 3.7 µM -27% | [6]; at 11.0 µM -22% | [6]; at 33.0 µM -20% | [6]; at 50.0 µM 48.5% | [6]; at 100.0 µM -8% | [7]; [17] -41% | [7]; [18] 51% | [8]; at 1.2 µM -8% | [8]; at 3.7 µM -3% | [8]; at 11.0 µM 3% | [8]; at 33.0 µM -19% | [8]; at 100.0 µM 7% | [9]; [17] 10% | [9]; [18] 50% | [9]; at 50.0 µM 46.2% | [10]; at 1.2 µM -17% | [10]; at 3.7 µM -24% | [10]; [17] 6% | [10]; at 11.0 µM -32% | [10]; at 33.0 µM -6% | [10]; [18] 47% | [10]; at 100.0 µM -4% | [11]; at 1.2 µM -15% | [11]; at 3.7 µM -21% | [11]; at 11.0 µM -9% | [11]; at 33.0 µM 8% | [11]; at 100.0 µM 39% | [12]; at 1.2 µM -19% | [12]; at 3.7 µM -25% | [12]; at 11.0 µM -21% | [12]; at 33.0 µM -24% | [12]; at 100.0 µM 32% | [13]; at 50.0 µM 68.3% | [14]; at 1.2 µM -24% | [14]; at 3.7 µM -25% | [14]; at 11.0 µM -14% | [14]; at 33.0 µM -5% | [14]; at 100.0 µM 4%
active: [4]; at 100.0 µM 77% | [5]; [17] 98% | [5]; [18] 99% | [5]; at 50.0 µM 75% | [6]; [17] 99% | [6]; [18] 99% | [7]; at 50.0 µM 87.5% | [10]; at 50.0 µM 84.3% | [13]; [17] 99% | [13]; [18] 99%

O=C(NNC(=O)OCC(Cl)(Cl)Cl)OCC(Cl)(Cl)Cl
inactive: [1]; at 1.2 µM 0% | [1]; at 3.7 µM 0% | [1]; at 11.0 µM 2% | [1]; at 33.0 µM 2% | [1]; at 100.0 µM 31% | [2]; at 1.2 µM -1% | [2]; at 3.7 µM -2% | [2]; at 11.0 µM -3% | [2]; at 33.0 µM -3% | [2]; at 100.0 µM 11% | [4]; at 1.2 µM 0% | [4]; at 3.7 µM -4% | [4]; at 11.0 µM 48% | [5]; at 1.2 µM -1% | [5]; at 3.7 µM 0% | [5]; [17] -12% | [5]; at 11.0 µM 0% | [5]; at 33.0 µM 1% | [5]; [18] 1% | [5]; at 50.0 µM 20.6% | [5]; at 100.0 µM 23% | [6]; at 1.2 µM -6% | [6]; at 3.7 µM -8% | [6]; [17] -6% | [6]; at 11.0 µM -4% | [6]; at 33.0 µM 4% | [6]; [18] 6% | [6]; at 50.0 µM 20.9% | [6]; at 100.0 µM 32% | [15]; at 1.2 µM 1% | [15]; at 3.7 µM 1% | [15]; at 11.0 µM 3% | [15]; at 33.0 µM 6% | [15]; at 100.0 µM 26% | [7]; [17] 0% | [8]; at 1.2 µM -1% | [8]; at 3.7 µM -5% | [8]; at 11.0 µM -2% | [8]; at 33.0 µM 9% | [8]; at 100.0 µM 38% | [9]; [17] 4% | [9]; [18] 11% | [9]; at 50.0 µM -12.9% | [10]; at 1.2 µM -3% | [10]; at 3.7 µM -8% | [10]; [17] -5% | [10]; at 11.0 µM -6% | [10]; at 33.0 µM -4% | [10]; [18] 7% | [10]; at 50.0 µM 6.9% | [10]; at 100.0 µM 20% | [11]; at 1.2 µM -2% | [11]; at 3.7 µM -4% | [11]; at 11.0 µM 29% | [12]; at 1.2 µM -1% | [12]; at 3.7 µM -2% | [12]; at 11.0 µM 20% | [16]; at 1.2 µM -3% | [16]; at 3.7 µM -1% | [16]; at 11.0 µM 42% | [13]; [17] -1% | [13]; [18] 3% | [13]; at 50.0 µM 0.3% | [14]; at 1.2 µM -1% | [14]; at 3.7 µM 0% | [14]; at 11.0 µM 3% | [14]; at 33.0 µM 13% | [14]; at 100.0 µM 53%
active: [4]; at 33.0 µM 91% | [4]; at 100.0 µM 97% | [7]; [18] 96% | [7]; at 50.0 µM 90.3% | [11]; at 33.0 µM 89% | [11]; at 100.0 µM 96% | [12]; at 33.0 µM 88% | [12]; at 100.0 µM 96% | [16]; at 33.0 µM 92% | [16]; at 100.0 µM 97%

From PubChem BioAssay (NCI)
